These results are taken from the antibiotic and cytotoxicity screens of Wong et al. (2023).

About 3,300 (8.5%) of roughly 39,000 compounds were called active. The sample as a whole holds a higher share of actives than the screen did.

In this assay the test system is HepG2. Description: cytotoxicity call (relative viability < 0.9). The following applies: 10 µM.
Consider `C[C@@H]1CCCCO[C@H](CN(C)C(=O)C2CCCCC2)[C@@H](C)CN([C@H](C)CO)C(=O)c2cc(NC(=O)C3CCCCC3)ccc2O1`, for which the cytotoxicity call is “inactive”.
As to `C[C@@H]1CN([C@@H](C)CO)C(=O)c2cc(N(C)C)ccc2O[C@@H](C)CCCCO[C@H]1CN(C)Cc1ccc(C(F)(F)F)cc1`, the cytotoxicity call is “inactive”.
For `O=c1nc2[nH][nH]cc-2c(=O)[nH]1` the value was “inactive”; for `COc1ccc(-n2cc(C(=O)NO)nn2)cc1`, “active”; for `COc1ccc(CN(C)C[C@H]2OCCCC[C@@H](C)Oc3ccc(NC(=O)Nc4ccc(F)cc4)cc3C(=O)N([C@@H](C)CO)C[C@H]2C)cc1`, “inactive”.
Turning to `C[C@@H]1CN([C@H](C)CO)C(=O)c2cccc(NS(=O)(=O)c3cn(C)cn3)c2O[C@H]1CN(C)S(=O)(=O)c1ccccc1`, the cytotoxicity call was “inactive”.
`COc1ccc(CN(C)C[C@@H]2OCCCC[C@H](C)Oc3ccc(NC(=O)Nc4cccc5ccccc45)cc3C(=O)N([C@@H](C)CO)C[C@@H]2C)cc1`: the cytotoxicity call was “inactive”.
For the compound `CC(C)=CCCC(C)=CCOc1ccc2ccc(=O)oc2c1`, the cytotoxicity call is “inactive”.
Under `CCCN(C)C[C@H]1OCCCC[C@@H](C)Oc2ccc(NS(=O)(=O)c3ccc(Cl)cc3)cc2C(=O)N([C@@H](C)CO)C[C@H]1C` stands “active”.
Under `C[C@H]1CN([C@@H](C)CO)C(=O)Cc2cc(NC(=O)Nc3ccc(C(F)(F)F)cc3)ccc2O[C@H]1CN(C)Cc1ccc(Oc2ccccc2)cc1` stands “active”.
`Cc1noc(C)c1NC(=O)Nc1ccc2c(c1)C(=O)N([C@H](C)CO)C[C@@H](C)[C@@H](CN(C)Cc1ccc(C(F)(F)F)cc1)OCCCC[C@@H](C)O2`: the cytotoxicity call was “inactive”.
For `C[C@@H]1CN([C@H](C)CO)S(=O)(=O)c2ccc(-c3cncnc3)cc2O[C@H]1CN(C)C(=O)NC1CCCC1` the value was “inactive”; for `Cc1ccc(S(=O)(=O)Nc2ccc3c(c2)C(=O)N([C@@H](C)CO)C[C@@H](C)[C@H](CN(C)S(=O)(=O)c2ccc(F)cc2)OCCCC[C@@H](C)O3)cc1`, “inactive”; for `C[C@H](CO)N1C[C@H](C)[C@H](CN(C)CC2CCCCC2)Oc2ccc(NC(=O)Nc3ccc(C(F)(F)F)cc3)cc2CC1=O`, “active”.
Under `O=C(C[C@@H]1CC[C@@H]2[C@H](COC[C@H](O)CN2S(=O)(=O)c2ccc(F)cc2)O1)NCCN1CCCCC1` stands “inactive”.
As to `Cc1noc(C)c1NC(=O)N(C)C[C@@H]1OCCCC[C@H](C)Oc2ccc(NS(=O)(=O)c3ccc(F)cc3)cc2C(=O)N([C@@H](C)CO)C[C@@H]1C`, the cytotoxicity call was “inactive”.
Under `COc1ccc(S(=O)(=O)Nc2ccc3c(c2)C(=O)N([C@@H](C)CO)C[C@H](C)[C@@H](CN(C)C(=O)Nc2ccc(F)cc2)OCCCC[C@H](C)O3)cc1` stands “active”.
In the case of `C[C@H]1CN([C@@H](C)CO)C(=O)Cc2cc(NS(=O)(=O)c3ccccc3)ccc2O[C@@H]1CN(C)Cc1ccc(-c2ccccc2)cc1`, the cytotoxicity call was “inactive”.
For the compound `COc1ccc(S(=O)(=O)N(C)C[C@H]2OCCCC[C@H](C)Oc3ccc(NC(=O)NC4CCCCC4)cc3C(=O)N([C@H](C)CO)C[C@@H]2C)cc1`, the cytotoxicity call is “inactive”.
For `Cn1c([N+](=O)[O-])cnc1COC(N)=O` the value was “inactive”; for `Cc1ccc(S(=O)(=O)N2C[C@H](O)COC[C@@H]3O[C@H](CC(=O)NCCCN(C)C)CC[C@H]32)cc1`, “inactive”.
For `Cc1ccc(S(=O)(=O)N(C)C[C@H]2Oc3ccc(NC(=O)Nc4ccc(C(F)(F)F)cc4)cc3C(=O)N([C@H](C)CO)C[C@@H]2C)cc1` the value was “inactive”.
For `C[C@@H]1CN([C@H](C)CO)C(=O)c2cccc(NS(=O)(=O)c3cccs3)c2O[C@@H]1CN(C)S(=O)(=O)c1ccccc1` the value was “inactive”.
Take `C=CC1CN2CCC1CC2C(O)c1ccnc2ccc(OC)cc12.O=C(O)C(O)C(O)C(O)C(O)CO` (stereo not given): the cytotoxicity call is “inactive”.
With `C=C1[C@@H]2[C@H]3OC(=O)[C@@H](C)[C@@H]3[C@@H](O[C@@H]3O[C@H](CO)[C@@H](O)[C@H](O)[C@H]3O)CC(=C)[C@@H]2C[C@@H]1O`, the cytotoxicity call was “inactive”.
For `C[C@@H]1CN([C@@H](C)CO)C(=O)c2cccc(NC(=O)NC3CCCCC3)c2O[C@@H]1CN(C)Cc1ccc(Cl)c(Cl)c1` the value was “inactive”; for `C/C(C[P+](c1ccccc1)(c1ccccc1)c1ccccc1)=N\NC(=O)CCCCCC(=O)Nc1ccccc1O`, “inactive”.
As to `C[C@H]1CN([C@@H](C)CO)C(=O)c2cccc(NC(=O)Nc3ccc(F)cc3)c2O[C@H]1CN(C)Cc1ccc(C(F)(F)F)cc1`, the cytotoxicity call is “inactive”.
Under `Cc1ccc(S(=O)(=O)Nc2cccc3c2O[C@@H](CN(C)CC2CC2)[C@@H](C)CN([C@@H](C)CO)C3=O)cc1` stands “inactive”; under `C[C@H](CO)N1C[C@H](C)[C@@H](CN(C)Cc2ccc(C(=O)O)cc2)Oc2ccc(NC(=O)Cn3cnnn3)cc2CC1=O`, “inactive”; under `CCOC(=O)/C(C#N)=C1/C=CN(C)C=N1`, “active”.
Regarding `C[C@H]1CN([C@@H](C)CO)S(=O)(=O)c2ccc(-c3ccc(C(=O)N(C)C)cc3)cc2O[C@@H]1CN(C)C(=O)C1CCOCC1`, the cytotoxicity call is “inactive”.
`COc1cccc(S(=O)(=O)N(C)C[C@@H]2Oc3cc(C#CCN(C)C)ccc3S(=O)(=O)N([C@@H](C)CO)C[C@H]2C)c1`: the cytotoxicity call is “inactive”.
Under `COc1ccc(S(=O)(=O)Nc2ccc3c(c2)C(=O)N([C@H](C)CO)C[C@@H](C)[C@H](CN(C)C(=O)Nc2ccc(F)cc2)OCCCC[C@@H](C)O3)cc1` stands “inactive”.
For `COc1ccc(NC(=O)Nc2ccc3c(c2)CC(=O)N([C@H](C)CO)C[C@H](C)[C@@H](CN(C)Cc2ccc(Oc4ccccc4)cc2)O3)cc1` the value was “inactive”; for `C[C@H]1CN([C@@H](C)CO)C(=O)c2cccc(NC(=O)Nc3ccc4c(c3)OCO4)c2O[C@@H]1CN(C)Cc1ccc(Oc2ccccc2)cc1`, “inactive”; for `C[C@H]1CN([C@@H](C)CO)C(=O)c2cc(NC(=O)Nc3ccc(C(F)(F)F)cc3)ccc2O[C@@H]1CN(C)Cc1ccccc1`, “inactive”.
For `CCOC(=O)N1CCN(C(=O)CN(C)S(=O)(=O)c2ccc3c(c2)c(=O)n(C)c(=O)n3C)CC1` the value was “inactive”.
Regarding `CN(C)CCCNC(=O)[C@@H]1c2ccccc2C(=O)N(Cc2cc(C(F)(F)F)cc(C(F)(F)F)c2)[C@H]1c1ccc(CO)cc1`, the cytotoxicity call is “inactive”.
As for `C[C@@H]1CN([C@H](C)CO)C(=O)c2cc(NC(=O)CCCN(C)C)ccc2O[C@@H]1CN(C)S(=O)(=O)c1cccs1`, the cytotoxicity call is “inactive”.
Turning to `C[C@H](CO)N1C[C@H](C)[C@@H](CN(C)Cc2ccc(C(F)(F)F)cc2)Oc2ccc(NC(=O)Cc3ccccc3)cc2CC1=O`, the cytotoxicity call was “inactive”.
Under `O=c1[nH]c2ccc(F)cc2nc1O` stands “inactive”; under `Cc1noc(C)c1S(=O)(=O)Nc1ccc2c(c1)C(=O)N([C@H](C)CO)C[C@H](C)[C@@H](CN(C)Cc1ccc(C(=O)O)cc1)O2`, “inactive”; under `Cc1ccc(S(=O)(=O)Nc2cccc3c2O[C@@H](CN(C)C(=O)Nc2cccc4ccccc24)[C@H](C)CN([C@@H](C)CO)C3=O)cc1`, “inactive”.
`C[C@@H]1CCCCO[C@@H](CN(C)Cc2ccc(C(F)(F)F)cc2)[C@@H](C)CN([C@H](C)CO)C(=O)c2cc(NC(=O)Nc3ccc4c(c3)OCO4)ccc2O1`: the cytotoxicity call was “inactive”.
For `CCCCCCc1ccc(O)cc1O.Nc1c2ccccc2nc2ccccc12` the value was “active”; for `Nc1ccccc1CO`, “active”.
Under `C[C@H]1CCCCO[C@@H](CN(C)C(=O)Nc2ccccc2)[C@@H](C)CN([C@@H](C)CO)C(=O)c2cc(NC(=O)Nc3ccccc3)ccc2O1` stands “inactive”; under `COc1ccccc1CNC(=O)C[C@@H]1C[C@@H]2c3cc(NC(=O)Cc4ccncc4)ccc3O[C@@H]2[C@@H](CO)O1`, “inactive”; under `C[C@@H]1CCCCO[C@@H](CN(C)S(=O)(=O)c2ccccc2)[C@H](C)CN([C@H](C)CO)C(=O)c2cc(NC(=O)Nc3ccc(F)cc3)ccc2O1`, “inactive”.
For `CO[C@@H]1CN(C)C(=O)c2cc(NC(=O)Nc3ccccc3F)ccc2OC[C@H](C)N(Cc2ccccc2C(=O)O)C[C@H]1C` the value was “inactive”; for `COc1ccc(S(=O)(=O)Nc2ccc3c(c2)C(=O)N([C@H](C)CO)C[C@@H](C)[C@H](CN(C)Cc2ccc(Cl)c(Cl)c2)OCCCC[C@H](C)O3)cc1`, “active”.
With `Cc1ccc(-c2nc(-c3ccc(Cl)cc3)cs2)cc1F`, the cytotoxicity call is “inactive”.
On to `CN1C(=S)N[C@@H]2CS(=O)(=O)C[C@@H]21`, for which the cytotoxicity call is “inactive”.
`CCNC(=O)c1sc(C)nc1N`: the cytotoxicity call is “active”.
Under `C[C@@H]1CN([C@H](C)CO)C(=O)c2cc(NC(=O)Cc3ccccc3)ccc2O[C@@H](C)CCCCO[C@@H]1CN(C)Cc1ccc2c(c1)OCO2` stands “inactive”; under `C[C@@H]1CCCCO[C@H](CN(C)Cc2ccc(C(=O)O)cc2)[C@H](C)CN([C@H](C)CO)C(=O)c2cc(NC(=O)Nc3ccc4c(c3)OCO4)ccc2O1`, “inactive”.
For `CN(C)c1ccc(NC(=O)CN)cc1` the value was “active”; for `O=C1CN(S(=O)(=O)Cc2ccccc2)C[C@@H]2[C@H](c3ccc(C#Cc4cccc(F)c4)cc3)[C@H](CO)N12`, “active”.
`Cc1ccc(S(=O)(=O)Nc2ccc3c(c2)C(=O)N([C@@H](C)CO)C[C@H](C)[C@@H](CN(C)C(=O)Nc2cccc4ccccc24)OCCCC[C@@H](C)O3)cc1`: the cytotoxicity call is “inactive”.
On to `C[C@@H]1CN([C@H](C)CO)C(=O)Cc2cc(NC(=O)Nc3ccc4c(c3)OCO4)ccc2O[C@@H]1CN(C)Cc1ccc(Oc2ccccc2)cc1`, for which the cytotoxicity call was “active”.
For `COCC(=O)N1[C@H](C(=O)NCc2ccccc2)[C@@H](CO)[C@@H]2Cn3c(cccc3=O)[C@@H]21` the value was “inactive”; for `Cc1noc(C)c1NC(=O)N(C)C[C@@H]1Oc2ccc(NC(=O)CCN3CCOCC3)cc2CC(=O)N([C@H](C)CO)C[C@@H]1C`, “inactive”; for `COc1ccc(NC(=O)N(C)C[C@H]2Oc3ccc(NC(=O)Cn4cnnn4)cc3CC(=O)N([C@@H](C)CO)C[C@@H]2C)cc1`, “inactive”.
For `C[C@@H]1CN([C@H](C)CO)C(=O)c2cc(NC(=O)NC3CCCCC3)ccc2O[C@@H](C)CCCCO[C@@H]1CN(C)S(=O)(=O)c1ccc(F)cc1` the value was “inactive”.
